# Source: PubChem (several laboratories)
# A selection: hits, their analogues and other compounds. The true share with any hit is near 1.3%.
# NTR1 agonist = agonists of human neurotensin receptor NTR1; hit rate 0.17% among 330,000; AID 493036; activation, % at 20 µM; NTR1-U2OS beta-arrestin-GFP spot imaging, agonist mode;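 active = activation at or above 40% of the spot to cytoplasm intensity ratio, with at least 20 cells analyzed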;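 also: 0% = DMSO without peptide and 100% = 100 nM NTR1 peptide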
# Target sequence (P30989 whole entry, looked up): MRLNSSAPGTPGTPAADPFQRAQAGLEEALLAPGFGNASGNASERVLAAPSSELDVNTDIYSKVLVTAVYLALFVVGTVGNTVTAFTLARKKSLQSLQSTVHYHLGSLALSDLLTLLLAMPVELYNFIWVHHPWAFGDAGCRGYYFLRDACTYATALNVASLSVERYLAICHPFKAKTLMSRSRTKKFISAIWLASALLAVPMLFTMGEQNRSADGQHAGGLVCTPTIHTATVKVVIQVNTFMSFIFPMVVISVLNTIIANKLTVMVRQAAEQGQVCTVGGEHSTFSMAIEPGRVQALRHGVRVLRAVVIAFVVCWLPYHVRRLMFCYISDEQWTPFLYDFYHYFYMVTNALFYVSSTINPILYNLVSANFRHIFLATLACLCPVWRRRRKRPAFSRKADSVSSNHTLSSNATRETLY
# Beta2AR agonist = agonists of human beta-2 adrenergic receptor inducing internalization; P07550; AID 504454; Am2.2-beta2AR cells, FAP receptor internalization, flow cytometry; response, % (concentration not given with the values); hit rate 0.43% among 340,000;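 active = response above a set limit, near 3 SD of response in nonfluorescent compounds, cut at about 42% in these data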
# Bfl-1 A1 inh = inhibitors of the anti-apoptotic protein A1, read as caspase activation; MEF A1-2A-BIM cells, Caspase-Glo 3/7 luminescence, 3 h; percent of clofoctol response, vehicle zero; AID 2462; caspase activation, % (concentration not given with the values); hit rate 0.066% among 330,000;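 active = over half of replicate activation scores above 10%, or exactly half above 10 with the replicate mean above 10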
# GRK2 aptamer HTS = blocks RNA aptamer binding to human GRK2; P25098; bead flow cytometry, FAM-aptamer displacement from GRK2; hit rate 0.59% among 330,000; AID 488847; inhibition of aptamer binding, % at 10 µM;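 active = inhibition of aptamer binding above 40%, roughly 3 SD of noise, on plates passing a quality check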;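 also: median bead fluorescence of bound FAM aptamer so fluorescent compounds give negative values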
# VLA-4 inh = inhibition in a human VLA-4 binding assay; inhibition, % (about 7 µM as worked out from the volumes in the protocol); P13612; VLA-4 expressing cells, ligand binding flow cytometry; AID 2557; hit rate 0.2% among 330,000; in the data active = inhibition above about 50%
# Beta2AR ag CP1 = agonists of human beta-2 adrenergic receptor; shares compounds with Beta2AR agonist; hit rate 25% among 1,100; Am2.2-beta2AR cells, FAP surface receptor, flow cytometry; active compounds read low; AID 540358; percent response (surface receptor), % at 10 µM;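 active = surface receptor percent response at or below 58%, roughly 3 SD from nonfluorescent compounds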
# FAP fluor counter = fluorescence artifact in beta-2AR agonist FAP counterscreen | Am2.2 cells, FAP fluorogen flow cytometry; active compounds read low | shares compounds with Beta2AR agonist | 1,100 tested, under 10 active | calls only at 10 µM;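 active = percent response below a set limit in fluorescence channel 1 and below 50% in channel 8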
# The depositor's hits bear a star; i = inactive; x = no result shown.
SMILES,NTR1 agonist,Beta2AR agonist,Bfl-1 A1 inh,GRK2 aptamer HTS,VLA-4 inh,Beta2AR ag CP1,FAP fluor counter
COc1ccc(NC(=O)c2sc3nc(C)nc(N4CCOCC4)c3c2C)c(OC)c1,3,3,0,2,3,x,x
Brc1ccc(-c2nnc(Cc3ccccc3)o2)cc1,0,-14,-5,4,2,133,i
CC(NC(=O)C1CCN(S(=O)(=O)c2cccc3cccnc23)CC1)c1ccccc1 (stereo unspecified),0,-7,1,1,1,x,x
CC/C(=N/NC(=O)c1ccc(Br)cc1)c1ccc(OCCN2CCOCC2)cc1,2,-3,-1,7,6,x,x
Cc1cc(C(=O)Cn2cnc3cc(F)ccc3c2=O)c(C)n1C1CC1,1,-4,0,0,-5,x,x
COC(=O)c1cc(F)c(-n2cncn2)c(F)c1,-1,11,-1,0,1,x,x
O=C1ON=C(c2ccccc2)/C1=C/c1cccnc1,x,-3,x,x,x,100,i
COc1ccc(-c2nn(-c3ccccc3)cc2C(=O)Nc2nccs2)cc1,1,43*,0,1,0,154,i
COc1ccccc1-n1c(CCC(=O)O)ccc1-c1ccccc1,0,3,0,3,-38,x,x
O=C(Nc1cccc2ccccc12)OCc1ccccc1,x,-6,x,x,x,x,x
CCOc1ccc(CN(C)c2nc(-c3cccnc3)nc3ccccc23)cc1OC,7,-3,0,0,5,129,i
Cc1cccnc1NC(=O)C(c1ccccc1)c1ccccc1,0,0,1,0,8,x,x
COc1ccc(CSc2ccc(-c3nc4ccccn4c3NCc3ccccc3)cc2OC)cc1,3,75*,-1,0,5,63,i
NC(=O)CC(NC(=O)Cc1cccc2ccccc12)c1ccc(NCCCN2CCCC2=O)c([N+](=O)[O-])c1 (stereo unspecified),-6,103*,-1,0,-2,17*,i
COc1cccc(OC)c1C(=O)Nc1ccc(NC(=O)c2ccco2)cc1,-2,-10,0,0,-1,99,i
CC(C)NC(=O)CCS(=O)(=O)c1ccc(Br)s1,3,-1,1,2,0,x,x
Nc1nc(F)nc2c1ncn2[C@@H]1O[C@H](CO)[C@@H](O)[C@@H]1O,3,6,0,1,19,x,x
O=S(=O)(Nc1cccc(-c2cn3cccnc3n2)c1)c1ccc(-c2ccccc2)cc1,10,110*,-2,1,18,12*,i
OCCN1CCN(CC(O)COc2ccc(C34CC5CC(CC(C5)C3)C4)cc2)CC1 (stereo unspecified),18,61*,1,0,29,109,i
O=C(NC(=S)Nc1nc2c(s1)CCCC2)c1ccc(C(=O)c2ccccc2)cc1,5,-1,-1,0,0,x,x
COC(=O)CNC(=O)C1CCN(S(=O)(=O)c2cnc[nH]2)CC1,1,0,0,0,6,x,x
Cc1ccc(Nc2c(-c3ccccn3)nc3cc(C)ccn23)cc1,12,76*,0,1,2,128,i
Cc1onc(-c2ccccc2)c1-c1ccnn1C(=O)NC(C)C,1,-6,0,1,-8,x,x
O=C1CC(c2cc(Br)ccc2F)c2cc3c(cc2N1)CCC3 (stereo unspecified),12,56*,0,1,-2,95,i
CC1CCCN(c2ccc([N+](=O)[O-])cc2C(=O)c2ccccc2)C1 (stereo unspecified),2,42*,1,2,14,49*,i
SMILES,NTR1 agonist,Beta2AR agonist,Bfl-1 A1 inh,GRK2 aptamer HTS,VLA-4 inh,Beta2AR ag CP1,FAP fluor counter
COc1ccc(S(=O)(=O)Cc2ccc(C(=O)O)o2)cc1,-2,-3,0,0,19,x,x
CC1=NN(C(N)=S)C(=O)C1N=Nc1ccc(F)cc1 (stereo unspecified),0,-2,x,x,x,49*,i
O=C(Nc1ccc(NC(=O)c2cccc([N+](=O)[O-])c2)cc1)c1cccc([N+](=O)[O-])c1,1,-8,-1,0,-4,x,x
COCCCNC(=O)c1cc(-c2cccnc2)nc2ccc(S(=O)(=O)N3CCCCCC3)cc12,0,17,1,0,0,94,i
COc1ccc(C(C(=O)NCC2CCCO2)N(C(=O)c2snc(C(N)=O)c2N)c2ccc(C)cc2)cc1OC (stereo unspecified),3,3,x,x,x,x,x
COc1ccc(CN2C[C@H]3CCCN3c3cc(Br)ccc3S2(=O)=O)cc1,2,44*,x,3,x,65,i
COc1ccc(C2/C=C\CN(C(=O)c3ccc(C)cc3)CC(=O)N2Cc2ccc(F)cc2)cc1 (stereo unspecified),-2,9,0,x,x,102,i
CN(C)CCCn1cnc2c(c1=N)C(c1ccccc1)c1ccc3ccccc3c1O2 (stereo unspecified),14,44*,1,0,31,94,i
Cn1c(=S)c2[nH]c(SCCN3CCCC3)nc2n(C)c1=O,-1,-3,0,6,12,115,i
O=C(c1ccccc1F)N1CCN(c2ccccc2F)CC1,1,8,-1,0,-11,x,x
Cc1ccc(C(=O)c2ccccc2C(=O)OCC(=O)N2C(C)CCCC2C)cc1 (stereo unspecified),1,4,0,0,12,123,i
COc1ccc(CNCCC(c2ccccc2)c2ccc3c(c2)OCO3)cc1 (stereo unspecified),2,21,0,0,14,82,i
COc1ccc(NC(=O)c2c(N)no[n+]2[O-])cc1,-1,4,-1,0,3,x,x
COc1ccc(-c2cc(C(F)(F)F)nc(S(=O)(=O)CCC(=O)N3CCOCC3)n2)cc1,7,25,0,0,7,89,i
CN(CCOc1ccc(-c2ccn(S(=O)(=O)c3cccc4ccccc34)n2)cc1)c1ccccn1,3,76*,0,0,1,39*,i
Cc1nc(SCc2nc3c([N+](=O)[O-])cccc3[nH]2)c2oc3ccccc3c2n1,28,52*,17*,0,-3,124,i
O=c1[nH]c2ccccc2cc1CN(Cc1cccnc1)S(=O)(=O)c1ccc([N+](=O)[O-])cc1,3,-18,0,0,-3,151,i
CCOc1ccc(N(CC(=O)N2CCc3ccccc32)S(=O)(=O)c2c(C)noc2C)cc1,-3,-4,0,3,26,x,x
COc1cccc(Oc2nccc(N(C)C)c2C#N)c1,0,0,0,0,-2,x,x
